# CF NFkB block: inhibitors of PAF-induced NF-kB signaling, primary screen, cell-based, GFP fluorescence, uHTS; inhibition, % at 5 µM; KKLEB NF-kB-GFP reporter, GFP fluorescence overnight; 0.86% of 360,000 active; AID 588850, 2011;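 active = at least 50% inhibition at 5 µM, scaled per plate between neutral and stimulator controls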;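 also: PAF is a Pseudomonas aeruginosa culture filtrate used as stimulus; plate controls were PAF-stimulated DMSO wells for no effect and unstimulated DMSO wells for full effect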
# Shn3 3UTR inh: reduction of Shn3 3'UTR firefly luciferase signal, primary screen, Schnurri-3 inhibitor project, cell-based, Clone20 osteoblasts, set 2 | Clone20 osteoblast Shn3 3'UTR firefly luciferase, 24 h | inhibition, % at 12.5 µM | 0.52% of 360,000 active | AID 588674, 2011;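 active = mean inhibition of at least 75% with every replicate also reaching 75%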;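 also: 0% = median of neutral control wells and 100% = pilot-screen positive control compound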
# TRPM1 prom inh: inhibitors of MITF-dependent TRPM1 promoter reporter, primary screen, cell-based, SK-MEL-5, single point, luciferase | SK-MEL-5 TRPM1 promoter luciferase, 24 h | inhibition, % at 12.5 µM | 0.83% of 330,000 active | AID 488899, 2010;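 active = mean inhibition across replicates of 60% or more, whatever share of single replicates reaches that level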
# Peg3 prom inh: Peg3 promoter-driven luciferase inhibitors, primary screen, cell-based, HeLa, luciferase luminescence. AID 588405, 2011. inhibition, % at 20 µM. 1.7% of 360,000 active. HeLa PEG-Prom luciferase reporter, overnight;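 active = inhibition of at least 50% at 20 µM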
# HIF-2a inh: HIF-2a reporter inhibitors, primary screen, luminescence, 786-0 RCC cells | AID 624352, 2012 | 0.72% of 360,000 active | inhibition, % at 18.8 µM | 786-0 RCC cells HIF-2a reporter, luciferase luminescence, overnight;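 active = inhibition of the luminescence signal of 40% or more relative to plate controls, in a single-dose primary screen at 18.75 µM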
# KKLEB tox: cytotoxicity in KKLEB CF airway cells, primary screen, cytotoxicity control for CF NF-kB inhibitor project, cell-based, uHTS, fluorescence assay plates. KKLEB CF airway cells viability, ATPlite luminescence, overnight; stronger effect = lower value; cells stimulated with P. aeruginosa culture filtrate. activity change (cytotoxicity), % at 5 µM. 0.36% of 360,000 active. AID 602141, 2011;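 active = corrected activity change at or below -50% at 5 µM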
# Numbers without * were called inactive; ? = inconclusive; nt = no result shown. Only some compounds are listed: those with a hit (about 2.7% of all), similar ones and a draw of the others.
SMILES,CF NFkB block,Shn3 3UTR inh,TRPM1 prom inh,Peg3 prom inh,HIF-2a inh,KKLEB tox
O=c1[nH]c(Nc2nc3ccccc3o2)nc2c1CCCC2,-22.3,80.3,46.2,57.8*,-70.3,21.3
CCC1CCC2(CC1)NC(=O)N(CC(=O)N1CCc3ccccc31)C2=O (centres undefined),-44.0,0.3,9.4,-0.9,17.8,7.3
CCCCCCCC[n+]1cccc2c3ccccc3ccc21,38.3,80.3,85.8*,54.0*,-39.7,-26.6
CC(=O)Nc1ccc(N2CCOCC2)c(S(=O)(=O)Nc2ccccc2Cl)c1,-25.1,0.2,nt,-2.0,-3.7,17.3
CSCCC(NS(=O)(=O)c1cccc(C(F)(F)F)c1)C(=O)N(C)CCOc1ccc(Cl)cc1 (centres undefined),-3.9,7.4,8.4,30.3,12.1,-10.7
O=C(c1ccco1)N1CCN(C(=O)c2ccco2)C1=S,14.9,-15.6,5.6,91.9*,35.0,13.6
Cc1nc(C)c(-c2csc(Nc3ccccn3)n2)s1,8.3,-73.4,-5.4,-161.0,-223.7,5.7
O=C(O)c1cccc(N/N=C/c2ccc(OC(F)(F)F)cc2)c1,-3.8,28.8,73.6*,14.0,16.6,4.4
Cc1cccc(C(=O)OCC(=O)Nc2c(C)n(C)n(-c3ccccc3)c2=O)c1,0.3,4.2,nt,14.6,15.7,-8.7
CCN1CCN(CCNC(=O)c2ccc(/C=C3/Sc4ccccc4N(Cc4ccccc4C)C3=O)cc2)CC1,42.6,-8.4,-6.5,86.6*,18.5,-76.9*
C=CCNc1ccccc1S(=O)(=O)NCc1ccccc1,18.6,1.2,-11.8,6.5,0.1,3.8
Nc1ncnc2c1ncn2[C@@H]1O[C@H](CN2CCCS2(=O)=O)[C@@H](O)[C@H]1O,-5.4,-4.3,-8.7,10.6,6.3,23.8
CCC(=O)NC(c1ccc(C)cc1)c1cc([N+](=O)[O-])c2cccnc2c1O (centres undefined),2.3,7.9,6.4,52.6*,-1.2,-3.7
COc1ccc(-c2cccc(-c3cc(=O)oc4cc(OC)cc(OC)c34)c2)cc1,46.4,10.2,67.0*,-4.2,21.1,-16.5
O=C(Nc1ccc([N+](=O)[O-])cc1)c1nc[nH]c1C(=O)NC1CCCCC1,35.3,38.7,10.1,48.7,18.6,-51.1*
CNC(=O)c1cccc(NC(=O)c2cc(-c3ccccc3)nc3c2cnn3C(C)C)c1,-39.3,23.9,23.0,59.1*,6.4,-3.0
CC(C)(C)C(=O)NNC(=O)C1CC1(c1ccccc1)c1ccccc1 (centres undefined),-23.6,6.5,11.0,5.0,11.2,-11.0
CC(=O)Nc1cccc(NC(=O)CSc2nc(C)c(C)c(C)c2C#N)c1,-8.4,23.9,38.0,-7.1,12.0,7.3
COc1cccc(-c2sc3cc(OC)c(OC)cc3c2-c2ccc(OCCN3CCCCC3)cc2)c1,20.8,4.0,45.3,97.3*,5.8,-13.8
CC1CC2C(C(O)CC3(C)C2CCC3(O)C(=O)CO)C2(C)C=CC(=O)C=C12 (centres undefined),76.0*,-3.7,-9.5,-21.7,16.8,11.1
Cc1ccc(CS(=O)Cc2ccc(C(=O)NC3CCCCC3)o2)cc1 (centres undefined),-14.0,-1.2,6.8,6.3,0.4,-1.2
NC(=O)c1nc(-c2ccco2)nc2c1[nH]c(=O)n2-c1ccc(Cl)c(Cl)c1,-12.4,-2.5,4.6,80.0*,16.6,3.2
COc1ccccc1CNC(=O)c1cc(C(=O)CC(C)C)c[nH]1,12.9,5.1,8.0,12.6,-10.8,0.6
O=C(C[C@@H]1C/C=C\CC[C@H](Cc2ccc(F)cc2)C(=O)OC[C@@H]2CCCN2C1=O)NCCO,-4.4,-6.8,-8.4,6.7,10.3,4.2
COc1cccc(CNC(=O)c2cc3c(C)nc4ccccc4c3o2)c1,-27.4,?,nt,7.5,-14.7,0.0
SMILES,CF NFkB block,Shn3 3UTR inh,TRPM1 prom inh,Peg3 prom inh,HIF-2a inh,KKLEB tox
CCN1C(N(C)CCc2cccs2)=N[C@@H](c2ccccc2)C(C(=O)OC)=C1C,-23.8,18.2,10.5,-5.0,7.2,-12.5
COc1cccc(-c2sc3ccc(OC)cc3c2-c2ccc(OCCN3CCCC3)cc2)c1,12.1,1.0,23.1,97.2*,-21.8,-7.9
Cc1ccccc1N1CC(=O)N(c2ccccc2C)CC1=O,1.4,-5.5,20.3,16.3,15.6,0.3
CCc1ccc(NC(=O)CSc2nnc(CNC(=O)c3ccco3)o2)cc1,-0.2,-7.5,11.7,3.5,4.9,-6.6
CCCCCCC(=O)Nc1ccc(C(=O)N/N=C/c2cccnc2)cc1,12.7,-4.4,-1.0,9.2,1.1,10.8
CCC1=NN(C(=O)c2ccc(C)cc2)C(O)(c2ccc(Br)cc2)C1 (centres undefined),0.1,-56.6,-21.7,-18.5,-32.3,9.0
N=c1n(CCO)c2ccccc2n1CCOc1ccc(Cl)cc1Cl,14.1,11.5,4.0,103.3*,-0.8,-24.3
CC1(C)Cc2c(c(N3CCOCC3)nc3snc(N)c23)CO1,31.7,-17.0,50.0,64.6*,38.4,-11.0
O=C(Nc1ccc2c(c1)OCCO2)c1cccc2nc3ccccc3nc12,-33.7,52.2,73.1*,42.3,-71.3,0.6
CC(C)c1ccccc1-n1c(SCC(=O)N2CCc3ccccc3C2)nc2ccccc2c1=O,8.5,95.7*,17.6,37.8,24.9,-6.8
CCCn1c(=N)n(CC(=O)OCC)c2ccccc21,4.8,5.8,-5.9,-2.7,-1.1,-11.6
O=C(Nc1ccc(Cl)cn1)c1cc2ccccc2o1,0.0,2.8,-16.3,-144.4,-51.5,-3.4
CN(CC(=O)NC1CCCCC1)S(=O)(=O)c1ccc(Cl)cc1,4.1,2.3,8.8,90.9*,3.2,-2.1
O=C(N/N=C\c1cc(Cl)ccc1O)c1ccc(S(=O)(=O)N2CCCCC2)cc1,14.3,91.4*,66.4*,44.5,7.4,-17.6
CC(C)N=C(N)N=C(N)Nc1ccc(Cl)cc1,5.5,90.8*,1.5,17.3,-2.5,-13.6
Cc1cc(C(=O)COc2cccnc2[N+](=O)[O-])c(C)n1-c1ccccc1F,-18.1,14.8,33.3,43.9,50.2*,0.9
Cc1c(C(=O)Nc2cccc(Cl)c2)oc2ccc(S(=O)(=O)N3CCC4(CC3)OCCO4)cc12,-7.4,82.8,28.9,57.9*,-9.7,-25.0
CCc1ccc(NC(=O)C2CCN(S(=O)(=O)c3ccc4c(c3)NC(=O)C(C)S4)CC2)cc1 (centres undefined),14.0,89.7*,25.4,35.3,5.0,-1.2
Cc1cc(N=Cc2c(O)n(-c3ccc4c(c3)OCO4)c(=O)c3ccccc23)ccn1,8.7,40.1,75.2*,8.0,2.8,0.6
